Assay results published in PubChem BioAssay (NCATS).
Inconclusive results are not listed. Where a call stands in place of a potency, no number is given. The source made the active and inactive calls. Calls come from the whole dose curve; as a rule, active = well fitted inhibition curve with a large enough effect; inconclusive = small, poorly fitted or top-dose-only effect; inactive = flat fitted curve, though single readings scatter.

These molecules were tested against Glutathione peroxidase 1 (Homo sapiens) (UniProt P07203) (assay: Primary qHTS Assay for Inhibitors of Recombinant Selenoprotein Glutathione Peroxidase 1 (GPX1) (AID 1845191; note: nearly all actives have a fitted effect of over 65% in size)). Settings: recombinant GPX1, GR-coupled NADPH fluorescence, 15 min; series mostly up to 48.8 µM.
Chain of Glutathione peroxidase 1 (Homo sapiens) (P07203 whole entry, looked up): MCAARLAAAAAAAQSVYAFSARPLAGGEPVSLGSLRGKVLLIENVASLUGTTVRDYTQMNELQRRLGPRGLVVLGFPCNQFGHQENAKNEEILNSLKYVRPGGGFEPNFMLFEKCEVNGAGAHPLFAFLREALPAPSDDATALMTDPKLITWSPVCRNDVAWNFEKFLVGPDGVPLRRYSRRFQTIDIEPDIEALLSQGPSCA
Source text: Assay Provider: Elias S.J. Arner MD PhD.
Department of Medical Biochemistry and Biophysics
Karolinska Institutet, Solna, Stockholm, Sweden
Selenoprotein glutathione peroxidases (GPX), like the ubiquitously expressed GPX1 and the ferroptosis modulator GPX4, enact their antioxidant activities by reducing hydroperoxides using glutathione. […] GPX1 and GPX4 inhibitors have thus shown promise as anti-cancer agents. Existing inhibitors are often promiscuous, or modulate GPX activity only indirectly, so novel direct inhibitors identified through screening against GPX1 and GPX4 could be valuable. Here, we developed optimized glutathione reductase (GR)-coupled GPX assays for the biochemical high-throughput screen (HTS) of almost 12,000 compounds with known mechanisms of action. Initial hits were triaged using a GR counter-screen, assessed for isoform specificity using a separate GPX2 assay, and were assessed for general selenocysteine-targeting activity using a thioredoxin reductase (TXNRD1) assay. With this suite of assays, we identified novel GPX1/GPX2- and GPX4-specific inhibitors and can here present a validated pipeline for future discovery research for selenoprotein-targeting agents.
SEQUENCE No. (e.g., 1, 2, 3, etc.); […] (e.g., Cells, Incubation, Reagent, etc.); VALUE; DESCRIPTION.
1; Reagent 1; 3 uL; GPx1 enzyme or no enzyme control in 1536-well, black, solid Greiner assay plate.
2; Compound; 25 nL; Kalypsis pin tool (Wako USA) equipped with a 1536-well pin head.
3; Incubation; 30 min; room temperature.
4; Reagent 2; 1 uL; 10 nM GPX1, 1 mM GSH, 0.5 mM CHP, 0.5 mM NADPH, 100 nM GR, 0.01% BSA substrate
5; Detection; Fluorescence; ViewLux microplate reader, excitation 340 nm and emission 450 nm.
6; Incubation; 15 min; room temperature.
7; Detection; Fluorescence; ViewLux microplate reader, excitation 340 nm and emission 450 nm.
NOTES (numbers refer to Sequence numbers above)
1. 3 uL of 16.66 nM GPX1 and 0.016% BSA in assay buffer (50 mM Tris-HCl, 2 mM EDTA (pH 7.5), 150 mM NaCl) was added to columns 3-48 of 1536-well assay plates using a BioRAPTR Flying Reagent Dispenser (Let's Go Robotics (LGR), Carlsbad, CA). A no-enzyme control (0.01% BSA in TES assay buffer) was added to columns 1-2.
2. 25 nL of test compounds and DMSO controls were added to each well with a pin tool (Kalypsys).
3. The assay plates were incubated for 30 minutes at room temperature.
4. 1 uL of master mix (500 nM glutathione reductase (GR), 5 mM reduced glutathione (GSH), 2.5 mM NADPH in assay buffer) was added. 1 uL of cumene hydroperoxide (CHP) ([2.5 mM] in 50% EtOH) was then added within 5 minutes to initiate the reaction. Final concentrations were: 10 nM GPX1, 1 mM GSH, 0.5 mM CHP, 0.5 mM NADPH, 100 nM GR, 0.01% BSA.
5. Initial fluorescence readout (t=0) at 340/450 nm was measured using a ViewLux multimodal detector (PerkinElmer, Waltham, MA).
7. Endpoint fluorescence readout (t=15) at 340/450 nm was measured 15 min after room temperature incubation.
For `COc1ccc2c(c1)c(CC(=O)O)c(C)n2Cc1ccc(Cl)cc1`, the Potency was “inactive”.
`COc1cc(CNC(=O)CCCCCCC(C)C)ccc1O` was tested, and the Potency was “inactive”.
For `Oc1cc2c(cc1O)C(c1ccccc1)CNCC2` (stereo not given), the Potency was “inactive”.
`C=CCN1CCc2c(cc(O)c(O)c2Br)[C@@H](c2ccccc2)C1` was tested, and the Potency was “inactive”.
`Cn1cc(C(=O)OCC2CCN(CCNS(C)(=O)=O)CC2)c2ccccc21` was tested, and the Potency was “inactive”.
With `O=C1C2C=CC=CC2=NC(=S)N1CCN1CCC(=C(c2ccc(F)cc2)c2ccc(F)cc2)CC1` (stereo not given) the Potency was “inactive”.
In the case of `O=C1NC(=O)c2cc(Nc3ccccc3)c(Nc3ccccc3)cc21`, the Potency is reported as “inactive”.
With `CC(C)(C)c1cc(/C=C(\C#N)C(N)=S)cc(C(C)(C)C)c1O` the Potency was “inactive”.
For `N=C(N)c1ccc(OCCCCCOc2ccc(C(=N)N)cc2)cc1` (tested in a mixture with another compound), the Potency was “inactive”.
`C/C(=C\c1ccc(C(=O)O)cc1)c1ccc2c(c1)C(C)(C)CCC2(C)C` was tested, and the Potency was “inactive”.
In the case of `Cc1cccc(C(=O)NCN2CCN(c3ccccc3C#N)CC2)c1`, the Potency is reported as “inactive”.
`CC1=C(/C=C/C(C)=C/C=C/C(C)=C\C(=O)O)C(C)(C)CCC1` was tested, and the Potency was “inactive”.
In the case of `COc1ccc(NC(=O)c2ccc(-c3ccc(-c4noc(C)n4)cc3C)cc2)cc1N1CCN(C)CC1`, the Potency is reported as “inactive”.
For `Nc1nc2c(cnn2CCc2ccccc2)c2nc(-c3ccco3)nn12`, the Potency was “inactive”.
For `COC1(C2=NCCN2)COc2ccccc2O1` (stereo not given), the Potency was “inactive”.
`OC1(c2ccc(Cl)cc2)CCN(Cc2c[nH]c3ccccc23)CC1` was tested, and the Potency was “inactive”.
`C[C@](Cc1ccc(O)c(O)c1)(NN)C(=O)O` was tested, and the Potency was “inactive”.
For `CCCCCCCC/C=C\CCCCCCCC(=O)NCCc1ccc(O)c(O)c1`, the Potency was “inactive”.
`N=C(N)SCCN` was tested, and the Potency was “inactive”.
In the case of `Cc1ccccc1/C=C/C1=NCCN1`, the Potency is reported as “inactive”.
With `CN[C@H](CC(=O)O)C(=O)O` the Potency was “inactive”.
For `NCCCNCCCCNCCCN`, the Potency was “inactive”.
In the case of `COc1ccccc1N1CCN(CCCCN2C(=O)c3ccccc3C2=O)CC1`, the Potency is reported as “inactive”.
In the case of `CCOC(=O)C12CC1/C(=N/O)c1ccccc1O2` (stereo not given), the Potency is reported as “inactive”.
With `CC(N)=NCCCC[C@@H](N)C(=O)O` the Potency was “inactive”.
In the case of `C[C@@H](NCCc1ccc(O)cc1)[C@@H](O)c1ccc(O)cc1`, the Potency is reported as “inactive”.
With `C=CCn1c(=O)c2c(nc(-c3ccc(S(=O)(=O)O)cc3)n2C)n(C)c1=O` the Potency was “inactive”.
In the case of `CCCCCCCCCCCCCCCCCCOC[C@H](COP(=O)([O-])OCC[N+](C)(C)C)OC`, the Potency is reported as “inactive”.
With `O=c1[nH]c(=O)c2nc3ccccc3nc2[nH]1` the Potency was “inactive”.
`Cc1nc(N=Nc2ccc(C(=O)O)cc2)c(COP(=O)(O)O)c(C=O)c1O` was tested, and the Potency was “inactive”.
In the case of `Cc1nc2n(c(=O)c1CCN1CCC(c3noc4cc(F)ccc34)CC1)CCCC2O` (stereo not given), the Potency is reported as “inactive”.
With `C[C@@]1(C2CCCC2)Cc2cc(OCC(=O)O)c(Cl)c(Cl)c2C1=O` the Potency was “inactive”.
For `N[C@H]1CONC1=O`, the Potency was “inactive”.
In the case of `NC(=Nc1ccccc1)NC(=O)c1nc(Cl)c(N)nc1N`, the Potency is reported as “inactive”.
With `C=C1C[C@@]23CC[C@H]4[C@@](C)(CCC[C@@]4(C)C(=O)OC4OC(CO)C(O)C(O)C4O)[C@@H]2CC[C@]1(OC1OC(CO)C(O)C(O)C1OC1OC(CO)C(O)C(O)C1O)C3` (stereo not given in full) the Potency was “inactive”.
`CC(=O)NNC(=O)N1Cc2ccccc2Oc2ccc(Cl)cc21` was tested, and the Potency was “inactive”.
In the case of `O=C(O)C1CCCNC1` (stereo not given), the Potency is reported as “inactive”.
For `NC1(C(=O)O)CCCCC1`, the Potency was “inactive”.
In the case of `[N-]=[N+]=Nc1ccc(C(=O)CSC[C@H](NC(=O)CC[C@H](N)C(=O)O)C(=O)NCC(=O)O)cc1`, the Potency is reported as “inactive”.
`CCN(CC)CCCCCCCCOC(=O)c1cc(OC)c(OC)c(OC)c1` was tested, and the Potency was “inactive”.
